Results on 116 compounds are retold here after PubChem BioAssay AID618 (Sanford-Burnham Center for Chemical Genomics, 2007).

SMILES strings stand for the structures. Screen size: about 87,000 compounds; about 540 (0.62%) were called active. How the calls were made is not given here. Many of the other results were omitted from the sample, so actives are more common in it than they were. Entries with a potency or affinity are not part of this list.

This test can be described thus: MT1-MMP gene expression reporter suppression – cell-based, luciferase reporter, luminescence (AID 618).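 Further: actives suppress MT1-MMP promoter-driven transcription so potencies describe inhibitors.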 The following applies: MT1-MMP promoter luciferase reporter cells. On the technique in general: A reporter such as luciferase makes a cellular process visible.
As to `CCN(CC)CCCNC(=O)c1[nH]c(C)c(C(=O)NC2CCCCC2)c1C`, the call was inactive. The result for `COc1ccc(NC(=S)N/C(=N/CS(=O)(=O)c2ccccc2)c2ccccc2)cc1` reads “inactive”; that for `O=C(Nc1nc2ccc(Cl)cc2s1)c1ccco1`, “inactive”. As for `Cc1noc(C)c1CSc1nc2ccccc2c(=O)n1-c1ccccc1`, the entry is “inactive”; as for `COc1ccc(S(=O)(=O)NCC(c2cccnc2)N2CCN(C)CC2)cc1C` (stereo unspecified), “inactive”; as for `Cc1cc(OC(=O)c2ccco2)c2c(C)cc(=O)oc2c1`, “inactive”. As for `COc1ccc(C2C(=O)N(C3CCCCC3)CC(=O)N2Cc2ccc3c(c2)OCO3)cc1` (stereo unspecified), the entry is “inactive”; as for `CCn1c(SCC(=O)c2cc(C)n(CC3CCCO3)c2C)nc2ccccc21` (stereo unspecified), “inactive”. As for `Cc1ccccc1NS(=O)(=O)c1ccc(N2CCCC2=O)cc1`, the outcome was inactive. As for `CC(C)c1ccc2oc(-c3ccc(NC(=O)c4ncn[nH]4)cc3)nc2c1`, the entry is “inactive”.

For `O=C(Nc1cnc2ccccc2c1)c1ccncc1`, the compound was classed as inactive. `Cc1ccc(-n2nc(C)c3c(C)cc(=O)[nH]c32)cc1`: the compound was called inactive. As for `c1ccc(-c2noc(CSc3nnc(Cc4cccs4)n3-c3ccccc3)n2)cc1`, the entry is “inactive”; as for `CC(=O)c1c(C)[nH]c(C(=O)Nc2cc(C)cc(C)c2)c1C`, “inactive”; as for `Cc1cc(OCCCCCNCCO)cc(C)c1Cl`, “inactive”. On to `COc1ccc(C)cc1S(=O)(=O)N1CCC(C(=O)NCCC2=CCCCC2)CC1`, for which the compound was called inactive. On to `Cn1c(SCc2ccon2)nc2ccccc2c1=O`, for which the result was inactive.

Consider `c1ccc(-c2noc(-c3ccncc3)n2)nc1`, for which the compound was called inactive. As for `COC(=O)c1ccc(NC(=O)CSc2nncn2C)cc1`, the entry is “inactive”. Take `O=C(OCc1csc(-c2ccccc2)n1)c1cccs1`: the outcome was inactive. Regarding `CCN1CCN(c2ncnc3c2cnn3-c2ccc(Cl)cc2)CC1`, the outcome was inactive. The result for `Cc1nn2cc(-c3ccc(Cl)cc3)nc2s1` reads “active”; that for `O=C(Nc1ccc(N2CCCC2=O)cc1)c1cccc(F)c1`, “inactive”; that for `Cc1ccc2ccccc2c1COC(=O)c1nonc1N`, “inactive”.

In the case of `COc1ccc(C(=O)/C=C/Nc2cccc(C)n2)cc1OC`, the call was inactive.

With `CC1CN/C(=C\C(=O)c2ccc(Cl)cc2)C(=O)N1` (stereo unspecified), the outcome was inactive.

On to `CCOc1cccc(CNn2cnnc2)c1OCc1ccccc1`, for which the compound was called inactive. In the case of `NC(=O)c1cc(Cl)cn(-c2ccccc2)c1=O`, the compound was classed as inactive.

As for `Nc1nc2ccc(-c3nc4ccccc4o3)cc2s1`, the call was inactive. Take `COc1ccc2cc(C#N)c(SCC(=O)N3CCCC3)nc2c1`: the result was inactive.

Take `O=S(=O)(c1ccc(Br)cc1)N1CCCN(Cc2ccccc2F)CC1`: the result was inactive. Regarding `CCCC(=O)Nc1cnc(NC(=O)c2cccc(F)c2)cc1C`, the outcome was inactive. As for `C=CCn1c(C)cc(C(=O)CSc2nc3ccccc3o2)c1C`, the entry is “inactive”; as for `Cc1ccc(OCc2nc(-c3ccccn3)no2)cc1`, “inactive”.

As to `CN1Cc2cc(C(=O)c3cc(Cl)cc(CSc4ncccn4)c3O)cnc2NC1=O`, the call was active. As for `CCC(=O)c1ccc(OCCSc2ncccn2)cc1`, the entry is “inactive”; as for `Cc1ccc(-c2ccccc2NC(=O)CCl)o1`, “inactive”. As for `CC(C)OCCCNc1ncnc2c1cnn2-c1ccccc1`, the outcome was active. As for `CCCCCc1ccc(-c2ccc(=O)[nH]n2)cc1`, the entry is “inactive”; as for `O=C(COc1cccc(C(F)(F)F)c1)NCCCN1CCCC1=O`, “inactive”; as for `COc1ccc(OCc2nc3ccccc3[nH]2)cc1`, “inactive”. In the case of `CC(C)(C)c1ccc(C2(C)NC(=O)N(CC(=O)Nc3ccc4c(c3)OCO4)C2=O)cc1` (stereo unspecified), the call was inactive. As for `Cc1ccn(Cc2n[nH]c(=S)n2Cc2ccccc2)n1`, the entry is “inactive”; as for `Cc1c(C(N)=O)sc2nc(-c3ccccc3)cn12`, “inactive”; as for `O=C(/C=C/NNC(=O)c1ccccc1)c1ccccc1`, “inactive”. As for `CCOc1ccc(N(CC(=O)Nc2ccccc2C)S(=O)(=O)c2c(C)noc2C)cc1`, the entry is “active”. The result for `COc1ccc(/C=N/n2cnnc2SCc2ccccc2)cc1` reads “inactive”; that for `CCOC(=O)Nc1cccc(Nc2ccccc2)c1`, “inactive”; that for `CCOC(=O)CNC(=O)C(CC(C)C)NC(=O)C1CCCCC1` (stereo unspecified), “inactive”. For `CC1(C)CC(=O)C2=C(C1)N(CCN1CCOCC1)C1=C(C(=O)CC(C)(C)C1)C2c1cccc(F)c1`, the outcome was inactive. The result for `O=C(CSc1nnc(COc2ccc(F)cc2)o1)N1c2ccccc2CCc2ccccc21` reads “inactive”; that for `CCOC(=O)N1CCN(C(=O)c2ccc3nc(N4CCC(C)CC4)sc3c2)CC1`, “inactive”. Take `CCOC(=O)c1ccc(S(=O)(=O)N2CCN(CC3CC=CCC3)CC2)cc1` (stereo unspecified): the compound was called inactive. As for `CC1CC(C)CN(C(=O)CSc2nnc(-c3ccc(Cl)cc3)o2)C1` (stereo unspecified), the entry is “inactive”. The result for `O=C(Nc1nncs1)C1COc2ccccc2O1` (stereo unspecified) reads “inactive”; that for `c1cc(-c2nc3ccccc3o2)nc(-c2nc3ccccc3o2)c1`, “inactive”. As for `COc1cc(OC)cc(-c2cc3nc(C)c(CCC(=O)NC(C)CCc4ccco4)c(C)n3n2)c1` (stereo unspecified), the entry is “inactive”; as for `C/C=C/c1ccc(OCCCNC)c(OC)c1`, “inactive”. With `CC1CN/C(=C\C(=O)c2ccccc2)C(=O)N1` (stereo unspecified), the result was inactive. As for `COCCn1c(=O)c2c3c(sc2n(CC(N)=O)c1=O)CCCC3`, the entry is “inactive”.

Regarding `CCN(CC)c1ccc2c(c1)OC(N)=C(C#N)C2c1cccnc1` (stereo unspecified), the outcome was active. Turning to `COc1ccc(C)cc1NC(=O)CSc1nnc(CC(=O)Nc2ccccc2C)n1C`, the call was inactive.

For the compound `CCC(=O)Nc1ccc2oc(-c3ccccc3Br)nc2c1`, the compound was called inactive. As for `O=C(Oc1ccc(-c2ccccc2)cc1)N1CCOCC1`, the entry is “inactive”; as for `CC(=O)CSc1nnc(-c2ccc3c(c2)OCO3)o1`, “inactive”; as for `Cc1ccc(Nc2nc(N3CCOCC3)c3ccccc3n2)cc1`, “inactive”. The result for `Nc1cccc(-c2nc3ccccc3[nH]2)c1` reads “inactive”. The result for `COc1cc(C2C(C#N)=C(N)Oc3cc(C)oc(=O)c32)cc2c1OCO2` (stereo unspecified) reads “inactive”; that for `Cc1cc(Nc2ccccc2N2CCOCC2)n2ncnc2n1`, “inactive”. Turning to `NC(=O)c1ccccc1N/C=C/C(=O)c1ccccc1`, the result was active. As for `CCOC(=O)N1CCN(C(=O)CN(c2cccc(C(F)(F)F)c2)S(C)(=O)=O)CC1`, the entry is “inactive”; as for `COc1ccc(CC(=O)Nc2cc(C)ccn2)cc1`, “inactive”; as for `CN(C)c1ccc(NC(=O)CN2CCN(CC(=O)Nc3ccc(F)cc3)CC2)cc1`, “inactive”.

Regarding `O=C(NCCN1CCN(Cc2ccccc2Cl)CC1)Nc1ccccc1`, the call was inactive.

Take `COc1ccc(-c2nn(-c3ccccc3)cc2C(=O)N2CCOCC2)cc1`: the compound was called inactive.

In the case of `O=C(NCCN1CCOCC1)c1ccc2ccccc2n1`, the result was inactive.

`COc1ccc(-c2nc(-c3cccs3)c(-c3cccs3)[nH]2)cc1O`: the compound was called inactive.

For the compound `CCOCCCn1c(SCC(=O)NC(C)(C)C)nc2ccccc2c1=O`, the compound was called inactive. The result for `Cc1cccc(NC(=O)CN2C(=O)COc3ccc(Cl)cc32)c1` reads “inactive”; that for `COCCn1c(C)cc(C(=O)COc2nc3ccccc3nc2C)c1C`, “inactive”; that for `C=CCNc1nc(-c2ccccc2)nc(-n2ccnc2)n1`, “inactive”. With `O=C(Nc1ccncc1)c1ccc2c(c1)OCCO2`, the outcome was inactive. On to `CCOC(=O)c1[nH]c(C)c(CN(Cc2ccco2)C(=O)C(F)(F)F)c1C`, for which the call was inactive. The result for `Cc1ccc(S(=O)(=O)NCCC(=O)Nc2nnc(C)s2)cc1` reads “inactive”.

Regarding `COc1ccc(NC(=O)c2cc(=O)c3ccccc3o2)cn1`, the compound was called inactive.

Consider `Cc1nc2ccccc2n1-c1nc(-c2ccco2)cc(C(F)(F)F)n1`, for which the result was active. As to `O=C(OCc1ccccn1)c1ccc(COc2ccccc2Cl)o1`, the compound was called inactive. As for `Cc1cc(N2CCOCC2)nc(SCC(=O)c2ccccc2)n1`, the entry is “inactive”. As for `CN(C)C(=O)N1CCC(C(=O)NCc2ccc(F)cc2Cl)CC1`, the entry is “inactive”; as for `CCCc1ccc(-c2ccc(C(=O)O)cc2)nc1`, “inactive”.

For `C/C=C/COC(=O)c1[nH]c2c(c1C)C(=O)CC(c1ccc(N(C)C)cc1)C2` (stereo unspecified), the outcome was inactive. As for `Cc1cc(NC(=O)CSc2nc3c(sc4ccccc43)c(=O)n2CCc2ccccc2)n[nH]1`, the entry is “inactive”.

With `Cc1ccc(C(=O)Nc2cccc(C(=O)N3CCN(C)CC3)c2)cc1`, the call was inactive.

For the compound `CC(C)CCOC(=O)C1C(c2ccccc2)C(C(=O)O)C1c1ccccc1` (stereo unspecified), the compound was called inactive. As for `Cc1cc(NC(=O)c2ccc3c(c2)OCO3)no1`, the entry is “inactive”. The result for `O=C(Nc1ccc2c(c1)OCO2)C(c1ccccc1)N1CCN(C(=O)c2ccco2)CC1` (stereo unspecified) reads “inactive”; that for `COc1ccc(-n2c(Cc3cccn3C)nnc2SCC(=O)Nc2cccc(F)c2)cc1`, “inactive”; that for `COc1ccccc1NC(=O)CSc1nnc(-c2ccccc2)o1`, “inactive”. The result for `CCOC(=O)C(NC(=O)CC(C)C)(Nc1cc(C)on1)C(F)(F)F` (stereo unspecified) reads “inactive”. As for `COCCn1c(SCc2cnc(-c3ccccc3)s2)nnc1-c1ccncc1`, the result was inactive. The result for `CCOc1ccc(C(=O)NCCCn2ccnc2)cc1` reads “inactive”; that for `O=S(=O)(NCCSc1nc2ccccc2o1)c1ccccc1`, “inactive”; that for `Cc1nc2ncnn2c(N2CCC(C(=O)NCC3CCCO3)CC2)c1Cc1ccccc1` (stereo unspecified), “inactive”.

For the compound `CC1C2CC(CC1(C)C)N(C(=O)Nc1ccc3nccnc3c1)C2` (stereo unspecified), the compound was classed as inactive.

On to `COCCn1c(=S)[nH]c2cc(C(=O)NCC3CCCO3)ccc2c1=O` (stereo unspecified), for which the result was inactive.

As to `CCOC(=O)c1ccc(CC(=O)c2oc3cc(O)ccc3c2C)o1`, the compound was called inactive. The result for `Cc1cc(C)nc(N2CCCC(C(=O)Nc3ccc4c(c3)OCCO4)C2)n1` (stereo unspecified) reads “inactive”. The result for `COc1cccc2c1C(=O)c1c(O)c3c(c(O)c1C2=O)C[C@@](O)(C(C)=O)C[C@@H]3O[C@H]1C[C@H](N)[C@H](O)[C@H](C)O1` reads “active”; that for `CCC(=O)N(Cc1ccc(S(N)(=O)=O)cc1)C1CC(=O)N(c2ccc(OC)cc2)C1=O` (stereo unspecified), “inactive”; that for `CN1CCC(C2(O)c3ccccc3CSc3sccc32)CC1` (stereo unspecified), “inactive”. As for `Cc1cc(C)nc(NC2=NC3CCCCC3N2)n1` (stereo unspecified), the entry is “inactive”. As to `Clc1ccccc1CSc1nnc(Cn2cnc3ccccc32)n1-c1ccccc1`, the result was inactive. Consider `O=C(CSc1nnc(COc2ccc(Cl)cc2)o1)N1c2ccccc2CCc2ccccc21`, for which the compound was classed as active. The result for `CCOC(=O)CNC(=O)CSc1ncnc2c1cnn2-c1ccccc1` reads “inactive”; that for `COC(=O)c1ccc(OC(=O)c2ccco2)cc1`, “inactive”; that for `CC1=CCC(C(=O)O)C(C(=O)Nc2nc3ccc(S(C)(=O)=O)cc3s2)C1` (stereo unspecified), “inactive”.
